The list is not random: actives were taken first. Their share in the collection is about 12%.
BAZ2B inh: inhibitors of human BAZ2B bromodomain | AlphaScreen BAZ2B-H3K14Ac peptide displacement | Potency, µM (titrated, usually from 114 µM), inactives show at the top dose activity change, negative = inhibition, usual class: inhibitors | Q9UIF8 | actives 4.4% (n = 360,000); note: potency is the fitted concentration of half-maximal effect; % is set by controls: 0 for no effect and ±100 for the full control effect; nearly all actives have a fitted effect of over 60% in size
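AlphaScreen luminescence quantifies BAZ2B engagement of H3K14Ac peptide; the protein and biotinylated peptide are both at 50 nM final, buffer PBS pH 7.4 with 0.01% Tween-20, all steps at room temperature.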
JMJD2A Tudor inh: JMJD2A Tudor domain (human) inhibition; AID 504339; actives 4.4% (n = 390,000); O75164; Potency, µM (series often up to 114 µM), for inactives: at the top dose activity change, negative = inhibition, most hits filed as inhibitors; AlphaScreen JMJD2A-Tudor / H3K4me3 peptide binding; note: potency is the fitted concentration of half-maximal effect; % is set by controls: 0 for no effect and ±100 for the full control effect; nearly all actives have a fitted effect of over 50% in size
PLK1 PBD block: blocks phosphopeptide binding to human PLK1 polo-box domain. P53350. actives 2.8% (n = 360,000). Plk1 PBD binding of FITC phosphopeptide, fluorescence polarization. Potency, µM, for inactives: max response, negative = inhibition, most hits filed as inhibitors; note: potency is the fitted concentration of half-maximal effect; series mostly up to about 57 µM; % is set by controls: 0 for no effect and ±100 for the full control effect; nearly all actives have a fitted effect of over 65% in size
G9a inh: inhibitors of human histone lysine methyltransferase G9a; Potency, µM (highest dose often 102 µM), inactives show at the top dose activity, negative = inhibition, most hits filed as inhibitors; actives 8.8% (n = 350,000); Q96KQ7; G9a H3K9 monomethylation, AlphaScreen, 2 h; note: potency is the fitted concentration of half-maximal effect; % is set by controls: 0 for no effect and ±100 for the full control effect; nearly all actives have a fitted effect of over 75% in size
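Using a bead-based AlphaScreen, monomethylated H3K9 product from 2 h room-temperature reactions (G9a 20 nM, peptide 500 nM, SAM 20 uM) was detected with 0.5 ug/mL rabbit anti-H3K9me1 antibody.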
PI5P4Ka inh: blocks human PI5P4K alpha kinase activity; P48426; PI5P4Kalpha enzyme, ADP-Glo luminescence, 60 min; active compounds read low; max response, %; actives 1.2% (n = 330,000); active = max response of -50% or lower; inconclusive = between -30% and -50%; inactive = -30% or higher; note: value at the top dose of about 77 µM; % is set by controls: 0 for no effect and ±100 for the full control effect
Target sequence (P48426 whole entry, looked up): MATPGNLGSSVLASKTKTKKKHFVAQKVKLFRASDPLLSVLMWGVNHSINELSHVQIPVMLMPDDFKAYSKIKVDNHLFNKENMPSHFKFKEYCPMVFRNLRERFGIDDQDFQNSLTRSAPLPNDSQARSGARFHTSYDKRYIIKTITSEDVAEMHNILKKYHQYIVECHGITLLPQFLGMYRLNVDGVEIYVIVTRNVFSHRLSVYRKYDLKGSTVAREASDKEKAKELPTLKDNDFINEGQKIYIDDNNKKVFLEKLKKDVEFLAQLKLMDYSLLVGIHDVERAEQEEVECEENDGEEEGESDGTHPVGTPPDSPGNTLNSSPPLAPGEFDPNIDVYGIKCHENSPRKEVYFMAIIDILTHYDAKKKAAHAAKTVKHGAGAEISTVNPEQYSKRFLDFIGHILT
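Enzyme plus substrate dispensed, test compounds pinned in, then ATP (5 microM final) added. After 60 min at RT, ADP-Glo reagent 1 for 45 min and reagent 2 for 30 min preceded luminescence imaging.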
HP1b binding inh: inhibitors of HP1-beta chromodomain binding to methylated histone tails; Potency, µM (doses to about 114 µM), without a hit: at the top dose activity change, negative = inhibition, actives largely listed as inhibitors; AlphaScreen HP1-beta / biotin-H3K9me3 peptide binding; AID 540317; P83916; actives 0.56% (n = 390,000); note: potency is the fitted concentration of half-maximal effect; nearly all actives have a fitted effect of over 70% in size
Target sequence (P83916 whole entry, looked up): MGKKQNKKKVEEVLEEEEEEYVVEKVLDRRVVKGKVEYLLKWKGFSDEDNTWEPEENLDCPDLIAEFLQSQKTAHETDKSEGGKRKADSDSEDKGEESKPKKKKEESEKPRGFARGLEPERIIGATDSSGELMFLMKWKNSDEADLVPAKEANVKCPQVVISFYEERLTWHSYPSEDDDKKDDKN
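Compound inhibition of the preformed complex between 50 nM HP1-beta and 50 nM biotinylated H3K9me3 peptide was read by AlphaScreen. Buffer was PBS pH 7.4 with 0.01% Tween-20. Incubations ran 30 min at room temperature, with 10 ug/mL donor/acceptor beads.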
* hit, by the source's call; ? = inconclusive; . = not tested or not shown; [ ] = dose if it differs, or a comment. Unless noted, calls come from the whole dose curve; as a rule, active = well fitted curve in the direction sought with a large enough effect; inconclusive = small, poorly fitted or top-dose-only effect, or another doubt; inactive = no such curve, though single readings can be large; an effect the other way counts as inactive or inconclusive.

SMILES	BAZ2B inh	JMJD2A Tudor inh	PLK1 PBD block	G9a inh	PI5P4Ka inh	HP1b binding inh
Cc1cc2cc(CNC(=O)c3cccs3)ccc2n1C	50µM*	?	27µM*	50µM*	-7	-15%
Cc1nc2cccnc2n1-c1cccc(C(=O)NCCc2ccc(S(N)(=O)=O)cc2)c1	-9%	11%	.	?	.	33%
Cc1ccc(OCCn2cc(C(=S)N3CCCC3)c3ccccc32)cc1C	-25%	?	3µM*	?	?	-23%
Cn1c(N)c(C(=O)Nc2ccccc2F)sc1=S	-33%	-33%	-23%	50µM*	0	?
CCN(Cc1ccccc1)C(=O)c1c(C)oc2ncn(C)c(=O)c12	7%[57.1 µM]	-10%	.	-12%[59 µM]	.	19%
Oc1ccc(/C=N/N(c2ccccc2)c2ccccc2)cc1O	-18%	56µM*	?	-148%	?	?
Cc1cccc(C(=O)OC2CCOC2=O)c1O (configuration not stated)	8%	-3%	-9%	15%	9	21%
CCN(CC)C(=O)[C@H]1CC(CC(=O)NC/C=C(\C)CCC=C(C)C)C(=O)N2CCc3c([nH]c4ccc(OC)cc34)[C@]12C (some centres not stated)	.	50µM*	-6%	.	17	?
O=C(CSc1nnc(Cc2ccccc2)n1Cc1ccco1)NC12CC3CC(CC(C3)C1)C2	?	?	-9%	3%[12.7 µM]	.	5%
COc1ccc(CN2CCN(C(=O)c3ccccc3C(=O)c3ccccc3)CC2)cc1OC	.	1%	6%	.	-5	31%
C[C@@H]1CN[C@H](CCO)/C1=C\c1ccccc1	.	-10%	-17%	.	1	26%
COc1ccc(CN2CCc3c(c(=O)n4ncc(C(=O)N5CCN(c6ccc(F)cc6)CC5)c4n3C)C2)cc1	79µM*	-11%	.	4%[59 µM]	.	26%[57 µM]
Cc1cccc(NC(=S)NCc2ccco2)n1	-2%	6%	-4%	2µM*	-5	27%
Cc1ccc(-n2ncc3c(NCc4cccnc4)ncnc32)c(C)c1	-34%	-13%	0%	-6%	-22	6%
CCCN(CCC)CCCNC(=O)C1CCCN(S(=O)(=O)c2cccc3nsnc23)C1 (configuration not stated)	.	-11%	.	-3%[59 µM]	.	27%
COc1ccc(CNC(=O)COC(=O)Cc2ccc(Br)cc2)cc1	.	-6%	-3%	.	5	15%[57 µM]
Cc1ccc(C)c(N2CCN(C(=O)c3cc4cc5ccc(C)cc5nc4s3)CC2)c1	8%	-12%	.	-2%[59 µM]	.	7%
Cc1ccc(-c2nnn(CC(=O)N3CCC(C)CC3)n2)o1	-7%	-6%	-7%	35µM*	-2	43%
CCCn1c(C(C)Nc2nc(-c3ccc(C)cc3)cs2)nc2ccccc21 (configuration not stated)	?	?	-14%	89µM*	-4	-3%
Cc1ccc(NS(=O)(=O)c2cccc(Cl)c2)cc1C	.	9%	.	.	.	.
Cc1noc2ncnc(N3CCCC(C(=O)NC(C)C)C3)c12 (configuration not stated)	3%[57.1 µM]	-7%	.	-5%[59 µM]	.	4%
COc1ccc(N2CCN(CCCNC(=O)C3(S(=O)(=O)c4ccc(Cl)cc4)CC3)CC2)cc1	?	50µM*	-2%	?	-7	?
Cc1oc(-c2cccc(Cl)c2)nc1CN1CCC(C(=O)N2CCN(c3ccccc3F)CC2)CC1	-37%	?	-10%	?	0	11%
O=C(NCc1ccc(F)cc1)c1cc2ccccc2o1	-9%	1%	0%	79µM*	5	40%
CN(C)c1cccc(C(=O)NCC(c2ccco2)N(C)C)c1 (configuration not stated)	-24%	?	1%	-10%	2	-23%
SMILES	BAZ2B inh	JMJD2A Tudor inh	PLK1 PBD block	G9a inh	PI5P4Ka inh	HP1b binding inh
CC(C)N(CCCNC(=O)CC1Oc2ccccc2NC1=O)Cc1ccccc1 (configuration not stated)	-2%	?	27µM*	?	-7	4%
CCOCCn1c(=O)c2c(nc3n2CCN3c2ccc(C)c(C)c2)n(C)c1=O	?	-31%	.	?	.	28%
NN1C(=O)c2cccc3c(C(=O)O)ccc(c23)C1=O	-8%	-16%	-12%	-11%[59 µM]	-64*	18%
CCN(CC)CCNC(=O)CCc1c(C)nc2c(c(C)nn2-c2ccc(C)cc2)c1C	-13%	-8%	3%	26%	0	28%
CC(C)Nc1nc(NC(C)C)nc(N(C)N)n1	3.2µM*	35µM*	-8%	52%[59 µM]	0	30%
Cc1c(NC(=O)CSc2ccc3c(c2)OCCO3)c(=O)n(-c2ccccc2)n1C	19%	50µM*	27µM*	-24%	-13	?
O=C(NC1CC1)c1ccccc1	.	.	6%	.	2	.
Cc1ccc(NC(=O)CSc2nc3ccc(Br)cc3[nH]2)c(C)c1	2%	-15%	.	8.9µM*	.	30%
COC(=O)c1ccc(NC2=CC(=O)CC(C)(C)C2)cc1	-25%	-20%[11.4 µM]	3.4µM*	-36%[12.7 µM]	?	?
COc1ccccc1NC(=O)CSc1nnc2c3ccccc3n(C(C)C)c2n1	-16%	-12%	.	-3%[59 µM]	.	6%
CCOc1cc(/C=C2\N=C(SC(C)C(N)=O)N(c3ccc(OC(F)F)cc3)C2=O)ccc1O (configuration not stated)	-34%	?	107%	?	-9	-3%
Fc1ccc(Cn2c(-c3cccc(Br)c3)nc3ccccc32)cc1	8%	14%	.	20%[59 µM]	.	79%
COc1ccc(/C=C/C(=O)OCC(=O)NCc2ccco2)cc1OC	?	-26%	-10%	23%[59 µM]	-17	-5%
Cn1c(=O)c2c(nc(NN=C3CCCC3)n2C)n(C)c1=O	?	-27%	-14%	40µM*	-21	0%
C=CCn1c(C)nnc1SCC(=O)Nc1oc(C)c2c(C)n[nH]c(=O)c12	25%	-3%	-10%	32µM*	0	37%
Cc1c(NC(=O)CSc2nc3ccccc3s2)c(=O)n(-c2ccccc2)n1C	7%	-4%	-10%	50µM*	-22	41%
Cc1nn(CCC(=O)NNC(=S)Nc2ccc(F)cc2)c(C)c1Br	6%	-11%	-15%	?	-1	20%
COc1ccccc1N1CCN(CCCn2c(=S)[nH]c3ccccc3c2=O)CC1	?	-36%	-7%	-10%	1	26%
